# Compound activity as filed in PubChem.
# Sfp PPTase inh = blocks B. subtilis Sfp PPTase activity. Biochemical Sfp PPTase activity, qHTS. 310,000 tested, 3.5% active. AID 1490. Q9F4F7. Potency, µM, most hits filed as inhibitors;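 note: the enzyme is Sfp with the accession as filed and its product quenches rhodamine fluorescence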
#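 After 15 min at room temperature with compound, 15 nM Sfp received 5 uM rhodamine-CoA plus 12.5 uM BHQ-2-ybbR (50 mM Hepes pH 7.6, 10 mM MgCl2). Rate came from the fluorescence difference over 30 min, ex 525/em 598 nm.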
# G9a block = G9a (human) methyltransferase inhibition; Potency, µM (series often up to 102 µM), most hits filed as inhibitors; AID 504332; Q96KQ7; 350,000 tested, 8.8% active; G9a H3K9 monomethylation, AlphaScreen, 2 h; note: nearly all actives have a fitted effect of over 75% in size
# Target sequence (Q96KQ7 913-1193 limits assumed): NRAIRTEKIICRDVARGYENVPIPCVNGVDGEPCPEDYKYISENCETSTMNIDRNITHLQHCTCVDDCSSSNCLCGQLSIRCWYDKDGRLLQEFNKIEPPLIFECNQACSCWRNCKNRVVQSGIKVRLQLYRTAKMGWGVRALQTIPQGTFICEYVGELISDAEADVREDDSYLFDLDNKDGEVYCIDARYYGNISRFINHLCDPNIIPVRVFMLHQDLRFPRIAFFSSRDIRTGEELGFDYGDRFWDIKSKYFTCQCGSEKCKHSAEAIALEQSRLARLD
#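 Quantitative HTS format: methyltransferase activity on a biotin-tagged H3K9 peptide is measured by AlphaScreen, using a rabbit anti-monomethyl-H3K9 antibody with streptavidin donor and anti-IgG acceptor beads. Final levels are 20 nM enzyme, 500 nM peptide, 20 uM SAM; 2 h RT.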
# JMJD2A Tudor = blocks the human JMJD2A Tudor domain; AlphaScreen JMJD2A-Tudor / H3K4me3 peptide binding; Potency, µM (top dose mostly 114 µM), most hits filed as inhibitors; 390,000 tested, 4.4% active; AID 504339; note: nearly all actives have a fitted effect of over 50% in size
# BAZ2B inh = BAZ2B (human) inhibition | 360,000 tested, 4.4% active | AlphaScreen BAZ2B-H3K14Ac peptide displacement | Potency, µM (top dose mostly 114 µM), usual class: inhibitors; note: nearly all actives have a fitted effect of over 60% in size
#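 Inhibition is scored as reduced AlphaScreen emission. The BAZ2B/b-H3(5-23)K14Ac complex (50 nM each) in PBS pH 7.4, 0.01% Tween-20 meets compound (up to 110 uM) for 30 min at RT before bead addition.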
# HP1b binding inh = blocks HP1-beta chromodomain binding to methylated histone tails. AID 540317. P83916. AlphaScreen HP1-beta / biotin-H3K9me3 peptide binding. 390,000 tested, 0.56% active. Potency, µM (series often up to 114 µM), hits mostly inhibitors; note: nearly all actives have a fitted effect of over 70% in size
# Target sequence (P83916 whole entry, looked up): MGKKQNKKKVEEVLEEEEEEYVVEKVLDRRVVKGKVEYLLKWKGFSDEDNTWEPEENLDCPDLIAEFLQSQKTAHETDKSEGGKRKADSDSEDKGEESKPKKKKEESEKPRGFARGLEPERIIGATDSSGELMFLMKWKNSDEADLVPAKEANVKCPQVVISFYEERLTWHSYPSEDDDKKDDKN
#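 Compound inhibition of the preformed complex between 50 nM HP1-beta and 50 nM biotinylated H3K9me3 peptide was read by AlphaScreen. Buffer was PBS pH 7.4 with 0.01% Tween-20. Incubations ran 30 min at room temperature, with 10 ug/mL donor/acceptor beads.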
# A number is an active result; – = inactive; ? = inconclusive; · = no result given; [ ] = another dose, or the depositor's remark. Most compounds without a hit are left out; they make up all but 12% or so of the library. Calls come from the whole dose curve; as a rule, active = well fitted curve in the direction sought with a large enough effect; inconclusive = small, poorly fitted or top-dose-only effect, or another doubt; inactive = no such curve, though single readings can be large; an effect the other way counts as inactive or inconclusive.
SMILES,Sfp PPTase inh,G9a block,JMJD2A Tudor,BAZ2B inh,HP1b binding inh
Cc1n[nH]c(=O)c2c(NC(=O)CSc3c(Cl)cccc3Cl)oc(C)c12,·,13µM,–,–,–
O=c1oc2ccccc2c(Nc2ccc(Cl)cc2)c1[N+](=O)[O-],–,–,–,–,–
Cn1c2ccccc2c2cc([N+](=O)[O-])ccc21,–,·,–,–,–
O=C(NNS(=O)(=O)c1ccc(F)cc1)c1ccccc1F,–,–,–,–,–
Cc1c(Cl)cccc1NC(CC(=O)c1ccccc1)C(=O)OCC(=O)c1cccs1 (stereo not given),8.9µM,35µM,–,–,–
C=CC1=C(C)C2=Cc3c(C=C)c(C)c4[n]3[Sn+2][n]3c(c(C)c(CCC(=O)O)c3=CC3=NC(=C4)C(C)=C3CCC(=O)O)=CC1=N2,10µM,·,·,·,·
COc1ccc(N2C(=O)CC(Sc3nnnn3-c3ccc(F)cc3)C2=O)cc1 (stereo not given),16µM,?,–,–,–
COc1cccc(/C=C2\SC(=O)N(CCC(=O)N3CCC(C(=O)O)CC3)C2=O)c1,–,71µM,–,?,–
CC[N+](CC)(CC#Cc1ccccc1)CC(=O)c1ccc(Cl)cc1,–,7.1µM,–,–,–
CCOc1ccc(C(CC(=O)Nc2cc(C)c(Cl)cc2OC)N2Cc3ccccc3C2=O)cc1OC (stereo not given),·,?,–,?,–
COc1cc(/C=N/NC(=O)NC23CC4CC(CC(C4)C2)C3)ccc1O,–,56.2µM,–,?,–
O=C(O)CSc1ncn[nH]1,–,–[12.7 µM],–,–,–
COc1ccc(Cl)cc1S(=O)(=O)Nc1ncn[nH]1,–,79µM,–,–,–
CCOP(=O)(c1ccccc1)c1nc(-c2ccccc2Cl)oc1N1CCCCC1 (stereo not given),?,?,–,?,–
C=CCNc1nc(N2CCOCC2)c(C#N)c2c1CN(C)CC2,–,–,–,–,–
CCCCn1c(N)c(N(CCOC)C(=O)CN2c3ccccc3CC2C)c(=O)[nH]c1=O (stereo not given),–,20µM,–,–,–
COc1ccc(CCNC(=O)c2nnn(CC(=O)Nc3cccc(F)c3)c2N)cc1OC,–,45µM,?,50µM,–
CCCCC/C=C\C/C=C\C/C=C\C/C=C\CCCCCC(=O)NC(C)C(=O)O (stereo not given),–,·,·,·,·
O=C(Nc1ccc(Cl)c(S(=O)(=O)N2CCCCC2)c1)c1ccncc1,·,56µM,–,–,–
COc1cc(C(=O)CSc2nccn2C)cc(OC)c1OC,–,–,–,–,–
O=C(Nc1ccccc1F)c1cc(-c2ccco2)nc2ccccc12,·,·,?,·,–
CCOc1ccccc1OCCCC(=O)N(CC)CC(=O)Nc1ccc(NC(C)=O)cc1,·,50µM,–,–,–
CCOc1ccc(CNC(=O)c2cccc(NC(=O)C3=C(C)OCCS3)c2)cc1,–,?,–,50µM,–
S=C(NCCc1cccc(Cl)c1)NCc1ccccc1,–,·,·,–,·
Cc1cc(NS(=O)(=O)c2ccc(NS(=O)(=O)c3cc(C)c(Cl)cc3Cl)cc2)no1,–,–[12.7 µM],–,–,–
SMILES,Sfp PPTase inh,G9a block,JMJD2A Tudor,BAZ2B inh,HP1b binding inh
Cc1ccc(OCC(=O)N2CCN(C(=O)c3ccc([N+](=O)[O-])cc3)CC2)cc1,?,50µM,–,–,–
COC(=O)CCCCCN1C(=O)/C(=C\c2ccncc2)SC1=S,–,10µM,45µM,25µM,?
CCOc1ccc(Br)cc1CNc1ccc2c(c1)OCCO2,–,–,28.2µM,25.1µM,50.1µM
COc1cccc(Nc2nc(-c3sc(N)nc3C)cs2)c1,–,?,?,40µM,?
CC1CCCCN1C(=O)Nc1cccc(Cl)c1 (stereo not given),–,–,–,–,–
COCCCNC(=O)CN(c1cc(Cl)cc(Cl)c1)S(C)(=O)=O,–,–,–,–,–
CCOC(=O)C1CCCCN1Cc1ccccc1C(F)(F)F (stereo not given),?,–,4.5µM,–,?
COc1ccc(CNC(=O)c2ccc(-c3ccccc3)cc2)cc1OC,–,–,–,–,–
CN1C(=O)/C(=C2/C=CC=CN2C)OC1=S,56µM,32µM,–,–,?
Cc1nc2ccccc2c(=O)n1/N=C/c1c(O)ccc2oc3c(c12)CCCC3,22µM,–[2.33 µM],?,–,–
C[C@H](NC(=O)[C@@H]1Cc2ccccc2CN1)C(=O)NCC1CCCO1 (stereo not given in full),–,40µM,?,–,–
CCCCC1(C)OC(=O)C(=Cc2ccc(N(CC)CC)cc2)C(=O)O1 (stereo not given),–,71µM,?,56µM,–
N#Cc1ccc(C(=O)Nc2ccc3ccccc3c2)cc1,–,45µM,–,–,–
Cn1cccc1-c1cc(C(=O)O)[nH]n1,45µM,50µM,–,?,–
Cc1nc(N)sc1-c1csc(NCc2ccccc2)n1,39.8µM,10µM,?,31.6µM,–
Clc1ccc(SCCCCn2ccnc2)cc1,–,?,7.9µM,50µM,?
Cn1c(-c2ccccc2)cnc1NCc1ccccc1O,·,10µM,28µM,50µM,?
Cc1c(C2Nc3ccccc3C(=O)N2O)cnn1C (stereo not given),–,10µM,?,–,–
CC(C)(C)NC(=O)CSc1nc2scc(-c3ccccc3)c2c(=O)[nH]1,–,–,–,–,–
CC(C)(C)NC(=O)NC(=O)CSc1ccc(S(=O)(=O)N2CCOCC2)cn1,·,5.6µM,79µM,–,–
N#C/C(=C(/O)CCl)c1nc(-c2ccccc2)cs1,–,·,–,?,–
CC(C)CSc1nc2c(c(=O)[nH]c(=O)n2C)n1CC(O)COc1cccc2ccccc12 (stereo not given),28µM,4µM,?,–,?
Cc1cc(/C=C2\NC(=O)NC2=O)c(C)n1-c1ccc(N2CCOCC2)cc1,–,·,?,–,–
CCN1CCc2c(C#N)c(N3CCOCC3)nc(NCc3ccccc3)c2C1,–,?,–,?,–
COc1ccc(/C=C(\C#N)C(=O)c2c(C)[nH]c3ccccc23)cc1OC,–,?,?,?,–
SMILES,Sfp PPTase inh,G9a block,JMJD2A Tudor,BAZ2B inh,HP1b binding inh
Cc1ccc(C(=O)n2nnc3ccccc32)cc1[N+](=O)[O-],–,?,–,–,–
C1CCC2(CC1)C1=C(CCCC1)Nc1nnnn12,–,?,–,·,–
O=C(O)c1cc(NN=C2c3ccccc3-c3ccccc32)ccc1Cl,–,44.7µM,–,?,–
CC(=O)N(NC(=O)c1ccc(C)cc1)C1CC(=O)N(c2ccccc2Cl)C1=O (stereo not given),–,–,–,–,–
O=C(Nc1ccccc1Cl)c1ccc2ccccc2c1,–,·,–,–,–
Cc1ccccc1OCC(=O)OCC(=O)Nc1ccc(Cl)cn1,·,–[2.33 µM],–,–,–
CCOC(=O)C1CCCN(C(=O)c2ccc(-c3ccccc3Cl)o2)C1 (stereo not given),·,·,–,·,–
CCOc1cc(/C=C2\CN(C)C/C(=C\c3ccc(O)c(OCC)c3)C2=O)ccc1O,–,35µM,56µM,45µM,?
